This is an account of results in PubChem BioAssay (EPA / NIEHS).

Values joined by “and” are separate entries in the source; they are usually repeats but may differ in a detail not shown here. Equal entries are not always repeated. Inconclusive results are not listed. More than one record can exist for a structure, and the calls need not agree. Active and inactive are the calls of the source. How the source made its calls: active means hit-call score of the fitted dose curve at least 0.9, where 1 is the maximum; inconclusive means response in the unintended direction; inactive means score below 0.9.

Test [1] in a line: ATG_XTT_Cytotoxicity: Cytotoxicity Assessment in the Attagene TRANS-FACTORIAL HepG2 Assay (AID 2283584). In outline:
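Transfect HepG2 with GAL4-UAS reporter units, dose compound, incubate 24 h, then measure viable cell number by XTT. Fit concentration response against DMSO baseline.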

The nature of test [2]: TOX21_p53_BLA_p2_viability: Viability Assessment in the Tox21 HCT-116 p53 Agonism Beta-lactamase Assay, Phase 2 (AID 2283591).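 Further: compound exposure lasted 16 h at 37 °C; actives lower the ATP signal meaning cytotoxicity.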 In outline:
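HCT116 p53-bla cells, 4000/well, dosed after 5 h plating (217-fold dilution of DMSO stocks) and incubated 16 h at 37C. Viability taken as cellular ATP by CellTiter-Glo luminescence after 30 min RT; signal loss marks cytotoxicity.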

For test [3], the target named is Cellular tumor antigen p53 (Homo sapiens) (UniProt P04637). As to the kind of experiment: TOX21_p53_BLA_p2_ratio: Tox21 HCT-116 p53 Agonism Beta-lactamase Assay, Ratio, Phase 2 (AID 2283592). The method, boiled down:
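An inducible beta-lactamase reporter in HCT116 cells signals p53 pathway activation. After 16 h chemical exposure at 37C, cells load CCF4-AM substrate for 2 h at room temperature; activity is the cleaved/uncleaved emission ratio relative to DMSO.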

The nature of test [4]: TOX21_p53_BLA_p3_viability: Viability Assessment in the Tox21 HCT-116 p53 Agonism Beta-lactamase Assay, Phase 3 (AID 2283593).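 Further: cells exposed to compound for 16 h before reading.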 The method, boiled down: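 HCT116 cells, 4000/well, dosed 5 h after plating by pin transfer (217-fold dilution from DMSO stock) and incubated 16 h at 37C, 5% CO2. Viability read as ATP luminescence with CellTiter-Glo after 30 min at room temperature.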

Sequence of Cellular tumor antigen p53 (Homo sapiens) (P04637 whole entry, looked up): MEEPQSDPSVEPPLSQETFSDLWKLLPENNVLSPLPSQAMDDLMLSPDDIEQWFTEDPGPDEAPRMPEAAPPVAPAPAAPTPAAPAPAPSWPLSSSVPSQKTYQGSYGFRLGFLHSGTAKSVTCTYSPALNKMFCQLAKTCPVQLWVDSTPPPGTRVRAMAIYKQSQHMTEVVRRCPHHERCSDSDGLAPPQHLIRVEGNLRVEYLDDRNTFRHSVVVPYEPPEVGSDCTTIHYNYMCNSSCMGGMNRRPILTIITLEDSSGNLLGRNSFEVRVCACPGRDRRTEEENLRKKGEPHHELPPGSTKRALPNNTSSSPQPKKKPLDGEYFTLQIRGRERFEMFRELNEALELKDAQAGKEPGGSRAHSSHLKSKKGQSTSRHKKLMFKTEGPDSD

The term AC50 denotes the concentration giving half of the maximal activity seen. Regarding `CC(C)Nc1ccc(Nc2ccccc2)cc1`, the molecule was called inactive in test [1], in test [3] and in test [4]. In addition, the half-maximal activity concentration (AC50) in test [2] was 46.1 µM (active) and 45.9 µM (active) and 23 µM (active); in test [3], 14.6 µM (active) and 23.1 µM (active).

Regarding `CCOP(=S)(S)OCC`, the molecule was called inactive in test [1], in test [2] and in test [3].

In the case of `O=C(CBr)OCc1ccccc1`, the molecule was called inactive in test [1], in test [2] and in test [3].

As for `O=S1(=O)OCC2C(CO1)C1(Cl)C(Cl)=C(Cl)C2(Cl)C1(Cl)Cl` (centres undefined), the molecule was classed as inactive in test [1], in test [2], in test [3] and in test [4].

Take `CCCCN(CC)C(=O)SCCC`: the result in test [2], in test [3] and in test [4] was inactive.

Take `CCCCC(CC)COC(=O)c1c(Br)c(Br)c(Br)c(Br)c1C(=O)OCC(CC)CCCC` (centres undefined): the outcome in test [3] was inactive.

On to `O=P(OCC(Br)CBr)(OCC(Br)CBr)OCC(Br)CBr` (centres undefined), for which the outcome in test [1], in test [2], in test [3] and in test [4] was inactive. Moreover, the AC50 in test [3] is 80.2 µM (active).

Turning to `COC(N)=O`, the call in test [1], in test [2], in test [3] and in test [4] was inactive.

Consider `O=c1ssc(Cl)c1Cl`, for which the result in test [1], in test [2] and in test [3] was inactive. Besides, in test [4], the AC50 was 73.7 µM (active).

As for `C=CC(=O)OCC(CC)(COC(=O)C=C)COC(=O)C=C`, the call in test [1] and in test [3] was inactive. In addition, the concentration at half-maximal activity (AC50) in test [2] was 46.1 µM (active) and 95.1 µM (active); in test [3], 86.6 µM (active); in test [4], 69.2 µM (active) and 16.2 µM (active).

As for `CCOP(=S)(OCC)SCn1nnc2ccccc2c1=O`, the result in test [1], in test [2], in test [3] and in test [4] was inactive.

Take `CC1(C)CN=C(NN=C(/C=C/c2ccc(C(F)(F)F)cc2)/C=C/c2ccc(C(F)(F)F)cc2)NC1`: the outcome in test [1] was inactive. For the same molecule, the half-maximal activity concentration (AC50) in test [2] was 14.7 µM (active); in test [3] it was 20.6 µM (active); in test [4], 31.6 µM (active).

As to `CCCCOCC1CO1` (centres undefined), the call in test [1] and in test [3] was inactive.

On to `CCCCc1ccc(O)cc1`, for which the outcome in test [1] and in test [3] was inactive.

With `CCOP(=S)(OCC)SCSc1ccc(Cl)cc1`, in test [1], the outcome was inactive.

As to `NNC(N)=S`, the call in test [1], in test [2], in test [3] and in test [4] was inactive.

On to `COP(=O)(O)OC`, for which the result in test [1], in test [2], in test [3] and in test [4] was inactive.

`Cc1ccc2c(c1N)C(=O)c1ccccc1C2=O`: the outcome in test [1], in test [2], in test [3] and in test [4] was inactive.

Take `C=C(C)C(=O)OCC1CO1` (centres undefined): the result in test [1], in test [2], in test [3] and in test [4] was inactive.

Turning to `CNC(=O)Oc1ccc(N(C)C)c(C)c1`, in test [3], the result was inactive.

With `C/C(=N\NC(=O)Nc1cc(F)cc(F)c1)c1ncccc1C(=O)O`, the call in test [1], in test [2], in test [3] and in test [4] was inactive.

`O=S(=O)(c1ccc(O)cc1)c1ccc(O)cc1`: the molecule was classed as inactive in test [1], in test [2], in test [3] and in test [4].

`O=c1[nH]c2ccccc2c(=O)o1`: the molecule was classed as inactive in test [1] and in test [3].

As for `CO/N=C(/C(=O)OC)c1ccccc1COc1ccccc1C`, the molecule was called inactive in test [1], in test [2] and in test [4]. Further, in test [3], the AC50 was 27.1 µM (active).

With `CCN(CC)C1CCCCC1`, the result in test [3] and in test [4] was inactive.

`Cc1c([N+](=O)[O-])cc2c(c1[N+](=O)[O-])C(C)(C)CC2(C)C`: the molecule was called inactive in test [1] and in test [3].

For `CCOP(=S)(NC(C)C)Oc1ccccc1C(=O)OC(C)C` (centres undefined), the call in test [1], in test [2], in test [3] and in test [4] was inactive.

Take `CCCCOCCOP(=O)(OCCOCCCC)OCCOCCCC`: the result in test [1], in test [2], in test [3] and in test [4] was inactive.

As for `CC(=O)CCc1ccc2c(c1)OCO2`, the molecule was classed as inactive in test [1] and in test [3].

As to `FC(F)(F)c1ccc(Cl)cc1`, the result in test [1], in test [3] and in test [4] was inactive.

For `CC1=C(C(=O)Nc2ccccc2)S(=O)(=O)CCO1`, the result in test [1] and in test [2] was inactive. Also, the AC50 in test [3] is 22.1 µM (active).

Consider `O=NN1CCCC1`, for which the outcome in test [2], in test [3] and in test [4] was inactive.
